Measurements published in PubChem BioAssay AID1376 (SRMLSC, 2008).
Several values for one entry are separate records, joined by “and”; a condition that tells them apart may be missing. Equal entries are not always repeated. Screen size: about 220,000 compounds; about 530 (0.24%) were called active. Cut-off read from the data, not from the text of the source: active = inhibition above about 13%; inconclusive = no clear call, values can overlap the other calls; inactive = below that. This excerpt belongs to a sample that is enriched for actives. Results with a measured potency or affinity are listed apart.

target: Bifunctional protein GlmU (Mycobacterium tuberculosis (strain ATCC 25618 / H37Rv)) (UniProt P9WMN3); experiment: inhibition of mycobacterial GlmU enzyme – biochemical, glucosamine-1-phosphate acetyltransferase (AID 1376);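 note: 0% = complete reaction with vehicle and 100% = reaction without substrate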; details: M. tuberculosis GlmU acetyltransferase enzyme assay; active compounds read high;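 tested at 30 µM in the primary screen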
Sequence (P9WMN3 whole entry, looked up): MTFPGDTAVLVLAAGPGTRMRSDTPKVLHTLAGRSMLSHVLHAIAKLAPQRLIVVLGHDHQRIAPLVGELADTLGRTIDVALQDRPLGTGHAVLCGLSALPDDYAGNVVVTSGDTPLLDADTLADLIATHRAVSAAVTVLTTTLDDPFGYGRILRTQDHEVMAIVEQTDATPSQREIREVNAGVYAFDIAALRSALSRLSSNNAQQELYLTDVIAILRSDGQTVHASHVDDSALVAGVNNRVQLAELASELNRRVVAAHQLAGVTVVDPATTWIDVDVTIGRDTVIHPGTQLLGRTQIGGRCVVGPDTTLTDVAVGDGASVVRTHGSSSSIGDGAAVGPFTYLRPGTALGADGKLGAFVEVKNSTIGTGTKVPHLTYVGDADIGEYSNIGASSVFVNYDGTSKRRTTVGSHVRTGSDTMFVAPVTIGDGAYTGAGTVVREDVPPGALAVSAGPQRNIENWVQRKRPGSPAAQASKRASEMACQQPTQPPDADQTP

SMILES | inhibition
CC(C)CNC(C)C(=O)Nc1ccc(S(N)(=O)=O)cc1 (stereo unspecified) | -3.38% (inactive)
Nc1ccc(Nc2ccccc2)c(Cl)c1 | 3.28% (inactive)
Cc1ccc(C)c(S(=O)(=O)NCCOC(=O)Nc2sc(=S)n(C)c2C)c1 | 6.71% (inactive)
O=[N+]([O-])c1cc(S(=O)(=O)N2CCCC2)ccc1N/N=C/c1cccnc1 | -1.08% (inactive)
COc1ccc2nc3sc(C(=O)NCCCN4CCc5ccccc5C4)cc3cc2c1 | 5.05% (inactive)
CCOC(=O)c1oc2nc(CC(C)C)c3c(c2c1N)CCCC3 | 2.38% (inactive)
CCOC(=O)c1cnc(-n2nc(C)cc2C)nc1Oc1ccccc1F | -3.61% (inactive)
O=C(O)Cn1nc(-c2ccc(F)cc2)oc1=O | -1.78% (inactive)
Cc1sc2nc(C3CC3)nc(SCC(=O)N3CC(=O)Nc4ccccc43)c2c1C | 2.43% (inactive)
O=C(O)c1ccccc1/C=N/NC(=O)C1CCCCC1 | 1.79% (inactive)
CC(=O)NNC(=O)c1cc2sccc2s1 | 0.49% (inactive)
O=C1c2cccc(O)c2C(=O)c2c(O)cccc21 | 6.42% (inactive)
CCOC(=O)CSc1nc2ccccc2c(=O)n1CC1CCCC1 | -1.38% (inactive)
Cc1c(C)n(C(=O)CSc2ncn[nH]2)c2ccccc12 | 1.07% (inactive)
Cc1ccc(C(=O)NCC(=O)OCC(=O)c2ccc(C)c([N+](=O)[O-])c2)cc1 | -3.78% (inactive)
CCOc1ccc2c(c1)C(=O)c1cc(OCC(=O)O)ccc1-2 | -3.72% (inactive)
O=C1CCN(c2ncccc2[N+](=O)[O-])CC1 | -2.93% (inactive)
CC(C)(Oc1ccc(CCNC(=O)c2ccc(-c3ccc(Cl)cc3)o2)cc1)C(=O)O | 8.95% (inactive)
Cc1ccc(OCC(=O)c2c(O)c3ccccc3oc2=O)cc1C | 0.96% (inactive)
O=C(CN(CC1CCCO1)C(=O)CNS(=O)(=O)c1ccc(Cl)cc1)NCC1CCCO1 (stereo unspecified) | -2.4% (inactive)
Cc1ccc(/C=C2\SC(=S)N(Cc3ccccc3)C2=O)o1 | -1.65% (inactive)
CN(C)CCCOc1cccc(Oc2ccccc2)c1 | -1.51% (inactive)
CC12CCC(c3nnc(SCc4ccc(Cl)cc4)nc31)C2(C)C (stereo unspecified) | 7.21% (inactive)

SMILES | inhibition
COc1ccc(NC(=O)N2CCCC2C(=O)NCc2ccc(C)cc2)cc1 (stereo unspecified) | 1.15% (inactive)
Cc1cc2nccc(-c3ccccn3)n2n1 | -6.43% (inactive)
CC(Sc1nnc2ccccn12)C(=O)Nc1ccc(Cl)cn1 (stereo unspecified) | 8.91% (inactive)
CC(=O)Nc1ccc(S(=O)(=O)N2CCN(c3ccccn3)CC2)cc1 | 14% (active)
O=C(CCN1CCN(c2ccccc2)CC1)Nc1ccc(Cl)cc1 | 7.38% (inactive)
Cc1ccc2c(c1)C(c1ccccc1)C(=O)O2 (stereo unspecified) | 2.36% (inactive)
COc1ccc(C2CC(=O)c3cc(OC)c(OC)cc32)cc1OC (stereo unspecified) | -0.52% (inactive)
COc1ccc(C(=O)Cc2ccc(OC)c(OC)c2)c(OC)c1 | 14.1% (active)
O=c1[nH][nH]cc1C=Nc1ccccc1O | -0.91% (inactive)
Cc1ccc(NC(=O)CN2C(=O)S/C(=C\c3ccc(-c4cccc(C(=O)O)c4C)o3)C2=O)cc1C | 15.4% (active)
CC(=O)c1cccc(NC(=O)C2CCCC2)c1 | 1.98% (inactive)
COc1ccc(C(=O)Cc2ccc(OC)c(OC)c2)cc1 | 0.95% (inactive)
CC1CCC(NC(=O)c2ccc(/C=C3\Oc4ccccc4N(C)C3=O)cc2)CC1 (stereo unspecified) | -2.49% (inactive)
Cc1ccc(NC(=O)COC(=O)Cn2cnc3ccccc32)c([N+](=O)[O-])c1 | -0.59% (inactive)
CCOc1ccc(NC(=O)Nc2cc(C(C)C)ccc2C)cc1 | 14.6% (active)
Cc1c(Br)c(O)c(Br)c2sc(=O)oc12 | 14.6% (active)
COc1ccc(C(CNC(=O)c2ccc(S(=O)(=O)N(C)C)cc2)N2CCCCC2)cc1 (stereo unspecified) | 0.14% (inactive)
CN(C)Cc1c(O)ccc2c3c(c(=O)oc12)CCCCC3 | 0.45% (inactive)
COc1cccc(Nc2ccccc2C(=O)O)c1 | -2.96% (inactive)
O=C1CSC(=Nc2cccc(Cl)c2Cl)N1Cc1cccnc1 | 1.06% (inactive)
COc1ccc(Nc2cccc(Cl)c2)c(C(=O)O)c1 | 13.1% (active)
COc1ccc(NC2=NC3(CCCCC3)N=C(N)N2)cc1 | 26% (active)
CCCCCNC(=O)c1ccc2c(=O)[nH]c3c(C(=O)NCC4CCCO4)sc(=S)n3c2c1 (stereo unspecified) | -1.14% (inactive) and 8.81% (inactive)

SMILES | inhibition
CCN(CC)S(=O)(=O)c1ccc(OC)c(NC(=O)c2ccc([N+](=O)[O-])cc2)c1 | -2.82% (inactive)
COc1ccccc1NC(=O)CCC(=O)N(Cc1ccc(OC)c(OC)c1)c1nccs1 | -2.21% (inactive)
O=C1OC(c2cccs2)=N/C1=C\c1ccc(-c2cccc(Cl)c2)o1 | 7.15% (inactive)
O=C(O)c1cccc2c1NC(c1cccc([N+](=O)[O-])c1)C1CC(Sc3ccccc3[N+](=O)[O-])C(Cl)C21 (stereo unspecified) | 7.9% (inactive)
COc1ccc(/C=C/C(=O)NNc2cc(=O)n(C)c(=O)n2C)cc1OC | 3.78% (inactive)
COc1cccc(N=Nc2c(=O)[nH]n3c(=O)cc(C)[nH]c23)c1 | 13% (active)
CCOc1ccc(N=Nc2c(=O)[nH]n3c(=O)cc(C)[nH]c23)cc1 | 17.1% (active)
Oc1ccc(N=Nc2ccc(Br)cc2)c(O)c1 | 7.96% (inactive)
COc1cc(C(Nc2ccc(S(=O)(=O)NCC3CCCO3)cc2)C(=O)NC(C)(C)C)cc(OC)c1OC (stereo unspecified) | 13.6% (active)
Cc1ccc2nsnc2c1S(=O)(=O)N1CCN(CCc2ccccc2)CC1 | -1.69% (inactive)
CCc1sc(-c2ccccc2)nc1C(=O)OC | -3.08% (inactive)
C/C(=N\NC(=O)c1ccccc1)c1ccccc1Br | 3.08% (inactive)
CC12CCC(C(=O)NCc3ccccc3Cl)(OC1=O)C2(C)C (stereo unspecified) | 0.28% (inactive)
Cc1ccc(Oc2ccc(OCC(=O)OC3CCS(=O)(=O)C3)cc2)cc1 (stereo unspecified) | -1.4% (inactive)
Cc1cc(C(=O)CSc2n[nH]c(N)n2)c(C)n1-c1ccc(F)cc1 | 13% (active)
Cc1[nH]c2ccccc2c1C(=O)CSc1nc2ccccc2[nH]1 | 2.48% (inactive)
FC(F)(F)c1ccccc1NC(=S)N/N=C1\CC2CC=CC12 (stereo unspecified) | -4.32% (inactive)
COc1ccc2c(c1)c(C(=O)CN1CCC3(CC1)OCCO3)c(C)n2C | 13% (active)
Cn1c2ccccc2c2cc(C(=O)N3CCOCC3)sc21 | 5.13% (inactive)
COc1ccc(CNC(=O)COC(=O)c2c[nH]c(=O)[nH]c2=O)cc1OC | -0.09% (inactive)
Cc1ccc(S(=O)(=O)c2cc(O)ccc2O)cc1C | 5.34% (inactive)
COc1ccccc1NC(=O)c1cccc(S(=O)(=O)N2CCOCC2)c1 | 0.03% (inactive)
CCc1cccc(C)c1NC(=S)N(CCN(C)C)C(C)c1ccco1 (stereo unspecified) | -1.5% (inactive)

SMILES | inhibition
CCCNC(=O)Nc1ccsc1C(=O)OC | -1.89% (inactive)
Cc1c(Cl)cccc1-n1c(SCC(=O)N2CCC(C(=O)O)CC2)nnc1-c1ccncc1 | -2.06% (inactive)
O=C(CSc1nc2ccccc2[nH]1)Nc1ccc(F)cc1 | -1.92% (inactive)
CCOc1cc2c(cc1C=O)OC(C)C2 (stereo unspecified) | -3.18% (inactive)
Cc1occc1-c1n[nH]c(=S)n1-c1ccccc1 | 12.8% (active)
CCOC(=O)c1nc(NCc2ccccc2C)c2ccccc2n1 | -3.26% (inactive)
CCC(Oc1ccccc1)C(=O)NCc1ccc(S(N)(=O)=O)cc1 (stereo unspecified) | 1.79% (inactive)
CCn1ncc(Br)c1C(=O)Nc1ccn(C23CC4CC(CC(C4)C2)C3)n1 | -4.08% (inactive)
COc1ccc([N+](=O)[O-])c(S(=O)(=O)c2ccccc2)n1 | 11.9% (inactive)
CCn1c(NC(=O)c2ccc(COc3ccc(C)cc3[N+](=O)[O-])o2)nc2ccccc21 | 15.2% (active)
CC(C)CCN1CCN(CC(c2ccccc2)c2ccccc2)CC1CCO (stereo unspecified) | 14% (active)
CSc1cccc(NC(=O)C2CCCN2S(=O)(=O)c2ccc(Br)s2)c1 (stereo unspecified) | 7.56% (inactive)
CCC(C)(NC(=O)Cc1c[nH]c2ccccc12)C(=O)NC1CCCCC1 (stereo unspecified) | 0.49% (inactive)
CN(C)c1nc(N/N=C\c2ccc(Cl)c([N+](=O)[O-])c2)nc(Nc2ccc(F)cc2)n1 | 3.5% (inactive)
N=C1/C(=C\c2ccc(SCc3ccco3)o2)C(=O)N=C2SC=NN12 | 8.44% (inactive)
CC1CC(C)(C)NC(=S)N1CCCC(=O)NCc1ccccc1 (stereo unspecified) | -0.79% (inactive)
COc1cc(/C=N/NC(=O)c2cccc([N+](=O)[O-])c2)ccc1OCc1ccccc1 | 1.61% (inactive)
O=C(Nc1ccccc1F)C1CCN(C(=O)Cc2ccccc2)CC1 | 15% (active)
COc1ccc(/C=N/NC(=O)c2ccc(CN3C(=O)c4cccc5cccc3c45)cc2)cc1O | -5.54% (inactive)
Clc1ccc(Cn2nc(-c3ccccc3)nc2-c2ccccc2)cc1 | 7.14% (inactive)
O=C(Cc1ccccc1[N+](=O)[O-])Nc1ccc2c(c1)OCO2 | 0.87% (inactive)
O=[N+]([O-])c1ccc(Oc2ccc(S(=O)(=O)N3CCCCC3)cc2)cc1 | -0.28% (inactive)
